Assay outcomes from PubChem.
TrxR1 inh – qHTS Assay for Inhibitors of Mammalian Selenoprotein Thioredoxin Reductase 1 (TrxR1): qHTS. Potency, µM (top dose mostly 114 µM), inactives show top-dose activity change, negative = inhibition, most hits filed as inhibitors. Thioredoxin reductase 1, cytoplasmic (Rattus norvegicus), O89049. 390,000 compounds, 1% hits. recombinant rTrxR1, NADPH fluorescence consumption, selenite substrate; also: potency is read from the fitted curve at half-maximal effect; % is scaled to controls: 0 for no effect and ±100 for the full control effect; nearly all actives have a fitted effect of over 65% in size
Target sequence (O89049 whole entry, looked up): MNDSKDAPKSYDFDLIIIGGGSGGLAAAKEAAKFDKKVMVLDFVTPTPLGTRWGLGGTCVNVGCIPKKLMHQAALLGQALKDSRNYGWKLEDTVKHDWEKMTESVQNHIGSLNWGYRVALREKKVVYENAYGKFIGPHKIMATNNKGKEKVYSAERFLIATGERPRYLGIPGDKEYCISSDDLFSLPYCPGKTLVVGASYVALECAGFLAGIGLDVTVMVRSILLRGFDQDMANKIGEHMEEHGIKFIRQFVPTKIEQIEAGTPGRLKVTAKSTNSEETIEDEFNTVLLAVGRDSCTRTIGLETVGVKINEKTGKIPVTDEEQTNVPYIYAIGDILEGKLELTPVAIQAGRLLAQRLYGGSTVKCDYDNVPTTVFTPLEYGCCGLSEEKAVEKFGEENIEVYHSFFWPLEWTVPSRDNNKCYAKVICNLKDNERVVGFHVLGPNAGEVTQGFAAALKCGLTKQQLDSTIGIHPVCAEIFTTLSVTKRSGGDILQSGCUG
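Rat TrxR1 (90 nM in the dispensed reagent) was pre-reduced with 400 uM NADPH for 5 min at room temperature, then incubated with compound for 15 min. After 400 uM selenite was added, NADPH fluorescence (Ex 340/Em 450 nm) was followed for 8 min.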
Pin1 inh – qHTS Assay to Find Inhibitors of Pin1. Pin1 FP peptide displacement, HiFluor488, 10 min. Potency, µM (titrated, usually from 115 µM), for the others: at the top dose activity, negative = inhibition, actives largely listed as inhibitors. 390,000 compounds, 0.009% hits. AID 504891, 2011; active = well fitted inhibition curve with a large enough effect in the polarisation, with a control signal flat, not every such curve was filed as active; inconclusive = small, poorly fitted or top-dose-only effect, or effect the other way, or a change in a side signal; inactive = no such curve, though single readings can be large or run the other way; the % refers to the polarisation; also: potency is read from the fitted curve at half-maximal effect; % is scaled to controls: 0 for no effect and ±100 for the full control effect
Target sequence (Q13526 whole entry, looked up): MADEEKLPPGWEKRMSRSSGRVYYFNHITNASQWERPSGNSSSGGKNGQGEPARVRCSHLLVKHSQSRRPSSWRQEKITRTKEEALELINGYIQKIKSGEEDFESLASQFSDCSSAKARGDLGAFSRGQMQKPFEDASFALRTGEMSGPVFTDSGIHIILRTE
N370S GC – qHTS Assay for Inhibitors and Activators of N370S glucocerebrosidase as a Potential Chaperone Treatment of Gaucher Disease; Lysosomal acid glucosylceramidase (Homo sapiens), P04062; N370S GC spleen homogenate, 4MU-glucoside fluorescence; Potency, µM (series often up to 59.4 µM), without a hit: at the highest dose activity change, negative = inhibition, actives largely listed as inhibitors; 330,000 compounds, 0.092% hits; AID 2101, 2009;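 also: potency is read from the fitted curve at half-maximal effect; 0% = full enzyme activity and -100% = no enzyme basal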
pAkt inh – HTS Assay for Inhibitors of Akt Phophorylation: Primary Screen; Neuro2A IGF-stimulated pAkt S473 HTRF, 20 min; hits give low values; activity change, % for hits at 50 µM; 360,000 compounds, 0.32% hits; AID 651550, 2012; in the data active = activity change below about -80%; inconclusive = mostly about -51% to -80%; also: % is scaled to controls: 0 for no effect and ±100 for the full control effect
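Single-point screen (50 µM final compound) in Neuro2A cells stimulated 20 min with 6 nM IGF at 37 deg C. After lysis, Ser473-phosphorylated Akt read by HTRF (ex 330 nm, em 615/665 nm) as the 665/615 ratio.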
A-T KAP1 phos – qHTS Assay for Identifying a Potential Treatment of Ataxia-Telangiectasia. F2112 A-T fibroblasts, KAP-1 phosphorylation AlphaLISA; neocarzinostatin DNA damage 30 min before lysis. Potency, µM (doses to about 57.5 µM), without a hit: at the top dose activation, hits mostly activators. 320,000 compounds, 0.19% hits. AID 485349, 2010; also: potency is read from the fitted curve at half-maximal effect; % of control where 0% means no effect; nearly all actives have a fitted effect of over 45% in size
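hTERT-immortalized A-T patient fibroblasts (F2112), 500 cells/well in OPTI-MEM, 1% FBS, got compounds for 60 min, then NCS for 30 min at 37C. Lysates were then assayed for phospho-KAP-1 by AlphaLISA (anti-pKAP1 donor, anti-KAP1 acceptor beads), 6 hr at 25C.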
TrxR1 substrate – qHTS Assay for Substrates of Mammalian Selenoprotein Thioredoxin Reductase 1 (TrxR1): qHTS; Thioredoxin reductase 1, cytoplasmic (Rattus norvegicus), O89049; purified TrxR1 substrate turnover, NADPH consumption readout; Potency, µM (highest dose often 114 µM), for the others: at the top dose activity change, negative = substrate turnover; 390,000 compounds, 0.01% hits; AID 588456, 2011; also: potency is read from the fitted curve at half-maximal effect; % is scaled to controls: 0 for no effect and ±100 for the full control effect; nearly all actives have a fitted effect of over 50% in size
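Rat TrxR1, dispensed at 90 nM, was prereduced with 400 uM NADPH (final) for 5 min at ~22 deg C, then incubated with compound 15 min before 400 uM selenite. A first-read NADPH fluorescence drop versus no-compound background flagged substrates.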
* hit, by the source's call; i = inactive; u = inconclusive; x = no result shown; [ ] = remark or other dose. Compounds with a hit are over-represented: about 1.4% of the library has one in this group of screens. Unless noted, calls follow the shape of the dose curve; as a rule, active = well fitted curve in the direction sought with a large enough effect; inconclusive = small, poorly fitted or top-dose-only effect, or another doubt; inactive = no such curve, though single readings can be large; an effect the other way counts as inactive or inconclusive.

SMILES | TrxR1 inh | Pin1 inh | N370S GC | pAkt inh | A-T KAP1 phos | TrxR1 substrate
COc1ccc(C(=O)NC(Oc2ccccc2)C(Cl)(Cl)Cl)cc1 (stereo not given) | 11µM* | 8% | 1% | i | -3% | -2%
O=C(CSc1nnc(Cc2cccs2)n1Cc1ccco1)Nc1cc(Cl)cc(Cl)c1 | u | 26% | u | i | -3% | -2%
O=S1(=O)C=C(Sc2nnc(-c3ccccc3)o2)c2ccccc21 | 0.4µM* | 5% | 0% | i | -11% | 7%
O=C1C(=Cc2ccco2)CCC1=Cc1ccco1 | 2.8µM* | x | x | i | x | 4%[57.1 µM]
COc1cc(C2Nc3cccc4cccc(c34)N2)cc(OC)c1OC(C)=O | 35µM* | u | 3% | i | 2% | -11%
CCOc1ccc(C(=O)NCCS(=O)(=O)N2CCN(c3cccc(Cl)c3)CC2)cc1 | 16%[57.1 µM] | 11% | x | x | x | 5%[57.1 µM]
O=c1c(C(c2ccc(O)cc2)c2c(O)nc3n(c2=O)CCCS3)c(O)nc2n1CCCS2 | 3.5µM* | 0% | 3% | i | -1% | 12%
COc1cc(O)c2c(c1)oc(=O)c1c3cc(O)c(O)cc3oc21 | x | x | -23% | x | x | x
Cc1c(NC(=O)Nc2c(Cl)cccc2Cl)c(=O)n(-c2ccccc2)n1C | 18% | 5% | 0% | i | -1% | 8%
COc1ccc(-c2nnc(SCC(=O)NCCc3ccccc3)o2)cc1 | 19% | 1% | 7% | -124%* | -2% | 6%
Cc1c(Cl)cccc1NS(=O)(=O)c1cc2c(cc1Cl)CCC(=O)N2 | x | 1% | x | x | x | x
c1ccc(Nc2ccnc(Nc3ccccc3)n2)cc1 | 19% | -1% | u | i | 20µM* | -1%
Cn1c(C(c2cc3ccccc3n2C)c2cc3ccccc3n2C)cc2ccccc21 | -26% | x | x | x | x | 0%
COc1cc(N2C(=O)C=CC2=O)c(OC)cc1Cl | 3.2µM* | 1% | -4% | i | -6% | -2%
O=C1COc2ccc(C(=O)COC(=O)c3ccc([N+](=O)[O-])cc3Cl)cc2N1 | 50µM* | 6% | 2% | i | -6% | -11%
CCc1cc(/C=C/c2ccnc3ccccc23)ccc1N(C)C | -1% | x | x | x | x | 3%[0.0914 µM]
CC(=O)c1ccc(OCCCN2CCCCC2)cc1 | 15% | u | 0% | i | -3% | 4%
Cc1ccc(C2=NOC(=O)/C2=C\c2ccccc2)cc1 | 4µM* | 2% | x | i | x | 3%
Cc1nn(-c2ccc(C(F)(F)F)cn2)c(C)c1Oc1ccccc1O | -7% | -10% | x | i | -5% | -11%
CCOc1cc(CN2CCN(c3ccc(C(C)=O)cc3)CC2)ccc1OC | 35µM* | 7% | -2% | i | 3% | 2%
O=C(CCN1CCN(c2ccccc2)CC1)c1ccc(Cl)cc1 | 1.6µM* | 0% | -16% | i | 5% | -6%
Cc1ccc(S(=O)(=O)NC(=O)NCc2ccc3c(c2)OCO3)cc1 | -8% | -1% | -11% | -111%* | 1% | -3%
CC(=O)Nc1ccc(OCC(O)Cn2cnc3ccccc32)cc1 (stereo not given) | 15%[57.1 µM] | -2% | 2% | i | 0% | 9%[57.1 µM]
Cc1ccc(/C=C/C(=O)c2ccc(C)cc2)cc1 | -5%[57.1 µM] | 2% | -5% | i | x | -1%[57.1 µM]
O=S(=O)(c1ccc(-c2cc(C(F)(F)F)on2)s1)N1CCN(c2ccc(F)cc2)CC1 | 11%[57.1 µM] | -2% | x | x | x | 0%[57.1 µM]
SMILES | TrxR1 inh | Pin1 inh | N370S GC | pAkt inh | A-T KAP1 phos | TrxR1 substrate
CN(C)c1ccc(/C=C/c2c[n+](C)cc3ccccc23)cc1 | -21% | x | x | x | x | -10%
O=C(C/C=N/OCc1ccc(F)cc1Cl)c1cnc(-c2ccccc2)s1 | -16%[57.1 µM] | 25% | 2% | -97%* | 1% | -4%
C=C1C=C(C(F)(F)F)n2ncc(C(=O)NCc3ccc(F)cc3)c2N1 | 7% | x | x | x | x | -3%
Cc1ccc(Nc2nc3ccccc3nc2Nc2c(C)n(C)n(-c3ccccc3)c2=O)cc1 | u | 0% | 3% | i | 12% | -9%
Cc1nc([N+](=O)[O-])c(Br)n1CC(=O)c1ccc(Cl)cc1 | 2.5µM* | 6% | -18% | i | x | 11%[57.1 µM]
CCN(c1ccccc1)S(=O)(=O)c1nnc(NC(=O)COc2cccc(C)c2)s1 | 4% | -5% | x | x | x | 4%
CCOCC(=O)Nc1nnc(Cc2ccc(OC)c(OC)c2)s1 | -16% | -1% | 3% | i | 2% | -11%
CS(=O)(=O)c1oc(-c2ccc(F)cc2)nc1S(=O)(=O)c1ccc(Cl)cc1 | 0.5µM* | -24% | x | x | x | 11%
Cc1ccc(CNC(=O)C2CCN(S(=O)(=O)c3c(C)noc3/C=C/c3ccccc3F)CC2)o1 | 14%[57.1 µM] | 10% | x | x | x | 3%[57.1 µM]
COc1cc2cc(CNc3ccccc3)c(=O)n(CC(=O)Nc3ccccc3)c2cc1OC | 17%[57.1 µM] | u | x | x | x | 7%[57.1 µM]
Cc1[nH]n2c(=O)c3c(nc2c1-c1ccccc1)CCCC3 | 7% | -3% | -4% | i | -12% | 3%
COC(=O)C1C(O)=C(C=NCc2ccccc2)C(=O)CC1(C)C (stereo not given) | 6% | 0% | 2% | -114%* | -6% | -3%
CCOP(=O)(c1ccccc1)c1nc(-c2ccc(F)cc2)oc1N1CCCCC1 (stereo not given) | 9%[57.1 µM] | -1% | 5% | -130%* | -1% | -8%
C[n+]1ccnc2cc(Cl)ccc21 | u | x | x | x | x | -15%
COc1cc(F)c(S(=O)(=O)N2CCN(S(=O)(=O)c3cccc(N)c3)CC2)c(F)c1 | x | 3% | x | x | x | x
Cc1ccc(-n2ncc(C(=O)NCc3ccccc3)c2C2CCN(C(=O)OC(C)(C)C)CC2)cc1 | 11% | 1% | x | x | x | -7%
Cc1ccc(C(=O)CSc2nc3cccnc3n2C)cc1 | 6% | 4% | 2% | -106%* | 1% | -2%
O=C(CCl)N(c1ccc(Cl)cc1)c1c[nH]c2ccccc12 | 0.45µM* | u | -12% | i | 13% | -7%
COc1cc(C(=O)NNC(=O)/C=C/c2ccco2)cc(OC)c1OC | 56µM* | 5% | x | i | -2% | -5%
NC1=C(Br)C(=O)c2ccccc2C1=O | 15%[11.4 µM] | -8% | -7% | i | 3% | 8%[57.1 µM]
